Measurements as given in PubChem BioAssay (NCATS).
Activity calls are given as the source filed them. Entries that show only a call come without a potency. Calls come from the whole dose curve; as a rule, active = well fitted activation curve with a large enough effect; inconclusive = small, poorly fitted or top-dose-only effect; inactive = no such curve, though single readings can be large or run the other way.

Molecular target: Cytochrome P450 3A4 (Homo sapiens) (UniProt P08684)
Assay: qHTS Assay for Activators of Cytochrome P450 3A4 (AID 885); note: nearly all actives have a fitted effect of over 65% in size
Conditions: recombinant CYP3A4, Luciferin-PPXE luminescence, 60 min; series mostly up to 57.1 µM
Description: NIH Molecular Libraries Screening Centers Network [MLSCN]
NIH Chemical Genomics Center [NCGC]
The P450 gene superfamily is involved in the metabolism and clearance of xenobiotics. This assay used human CYP3A4 to measure the dealkylation of luciferin-6' phenylpiperazinylyl (Luciferin-PPXE; […]) to luciferin. The luciferin is then measured by luminescence after the addition of a luciferase detection reagent. Luciferin-PPXE concentration in the assay was equal to its KM for CYP3A4. Inhibitors and some substrates limit the production of luciferin, and decrease measured luminescence; activators increase the production of luciferin and luminescence.
NCGC Assay Protocol Summary:
Two uL of enzyme and substrate mix (final concentrations: 20nM CYP3A4, 25uM Luciferin-PPXE, 200mM KPO4) were dispensed into a white, solid bottom 1536-well microtiter plate. 23nL of compound was transferred by a pin tool. The plate was incubated at RT for 10 min. Two uL of an NADPH regeneration solution (Promega supplied reagent) was dispensed and the reaction was allowed to continue for 60 min at RT. Then the reaction was stopped by reconstituted luciferin detection buffer. After another 20 min of incubation the plate was read on the ViewLux (Perkin Elmer) at 60 sec exposure and 2x2 binning. This protocol was carried out with Promega-Glo reagents and further information can be found at http://www.promega.com/tbs/tb325/tb325.pdf. Data were normalized to the to AC100 inhibition (57 uM ketoconazole).
Keywords: P450, CYP2D6, Luciferase, MLSMR, MLSCN, NIH Roadmap, qHTS, NCGC
Potency is the fitted concentration of half-maximal effect.

Chain of Cytochrome P450 3A4 (Homo sapiens) (P08684 whole entry, looked up): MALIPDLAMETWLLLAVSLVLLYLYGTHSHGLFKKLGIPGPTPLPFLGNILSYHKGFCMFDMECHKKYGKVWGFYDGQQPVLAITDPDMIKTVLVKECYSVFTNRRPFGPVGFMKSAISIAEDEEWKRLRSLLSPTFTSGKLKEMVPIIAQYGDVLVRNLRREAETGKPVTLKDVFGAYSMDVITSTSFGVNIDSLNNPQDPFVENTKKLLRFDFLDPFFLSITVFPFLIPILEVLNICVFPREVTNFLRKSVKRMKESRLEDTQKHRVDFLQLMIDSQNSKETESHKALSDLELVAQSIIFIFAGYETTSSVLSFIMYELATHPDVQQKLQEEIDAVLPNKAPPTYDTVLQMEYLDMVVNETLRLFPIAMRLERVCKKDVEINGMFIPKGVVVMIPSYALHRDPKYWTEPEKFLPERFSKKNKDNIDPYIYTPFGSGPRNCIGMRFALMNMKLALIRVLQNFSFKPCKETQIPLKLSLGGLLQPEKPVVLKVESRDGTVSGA

Structure (SMILES) | Potency
CC1C(=O)OC2C1CC[C@@]1(C)C=CC(=O)[C@@]3(C)O[C@@]213 (stereo not given in full) | inactive
CC(C)c1cc2c(c(O)c1O)[C@]1(C(=O)O)CCCC(C)(C)C1CC2 (stereo not given in full) | inactive
C[C@@H]1O[C@H](O[C@@H]2CC[C@@]3(C=O)[C@H]4CC[C@@]5(C)[C@@H](C6=CC(=O)OC6)CC[C@@]5(O)[C@@H]4CC[C@]3(O)C2)C[C@H](O)[C@@H]1O | inactive
COc1cc(C=C(C#N)C#N)cc(O)c1O | inactive
NNCc1ccccc1 | inactive
CC1CC(O)[C@]2(O)[C@]13CC(=O)OC[C@@]2(C)[C@@](C)(O)C(=O)C3 (stereo not given in full) | inactive
CCN(CC)C(=O)N[C@@H]1C[C@H]2c3cccc4[nH]cc(c34)C[C@@H]2N(C)C1 | inactive
c1cc2c(cc1C1OC[C@@H]3C(c4ccc5c(c4)OCO5)OCC13)OCO2 (stereo not given in full) | inactive
CN1Cc2c(ccc3c2OCO3)[C@@H]2[C@@H](O)Cc3cc4c(cc3[C@@H]21)OCO4 | inactive
CC1(C)C(O)CC(O)[C@]2(C)C1CC(=O)[C@]1(C)C2CC[C@@]2(C)C(c3ccoc3)OC(=O)C3OC321 (stereo not given in full) | inactive
CC1=C2C3OC(=O)[C@H](C)[C@H]3CC[C@@]2(C)C=CC1=O (stereo not given in full) | inactive
CC(=O)OC1CC2C(C)(C)C(O)C=C[C@@]2(C)C2CC[C@]3(C)C(=CC(=O)OC3c3ccoc3)[C@]12C (stereo not given in full) | inactive
CCN1C[C@@]2(COC(=O)c3ccccc3N3C(=O)CC(C)C3=O)CC[C@H](OC)[C@]34C5C[C@@H]6[C@@H](OC)C[C@@](O)(C5[C@H]6OC)[C@@](O)(C13)[C@@H](OC)C24 (stereo not given in full) | inactive
c1ccc(CN2CC[C@@]3(CCCNC3)C2)cc1 | inactive
CCC(C)C(=O)O[C@@H]1C[C@@]2(C)C(c3ccoc3)OC(=O)CC23OC2(C)O[C@@]14[C@@]1(C)C(CC(=O)OC)C5(C)CC1(O)C(O)(C5OC(=O)C1(C)OC1C)C(OC(C)=O)[C@@]34O2 (stereo not given in full) | inactive
COc1cc(C2c3cc4c(cc3C(O)C3COC(=O)C23)OCO4)cc(OC)c1O (stereo not given) | inactive
COc1ccccc1CN1CC[C@@]2(CCCN(C(=O)Oc3ccccc3)C2)C1 | inactive
CC1=C2C3OC(=O)C(C)C3CC[C@@]2(C)C=CC1=O (stereo not given in full) | inactive
c1ccc(N2CCCC3(CCNCC3)C2)nc1 | inactive
O=C(c1csnn1)N1CCC2(CC1)CN(Cc1ccncc1)C2 | inactive

Structure (SMILES) | Potency
Clc1ccccc1-c1cncnc1NCCc1cnc[nH]1 | inactive
CCN1C[C@@]2(C)CC[C@@H](OC)[C@@]34C2C(O)[C@@]2(OCO[C@]25CC(OC)C2C[C@@]3(O)C5C2O)C14 (stereo not given in full) | inactive
O=C(Oc1ccccc1)N1CCC2(CCN(Cc3ccncc3)CC2)CC1 | inactive
COC1=CC23CCCN2CCc2cc4c(cc2C3C1O)OCO4 (stereo not given) | inactive
COc1cc2c(cc1O)C[C@H]1c3c(cc(OC)c(O)c3-2)CCN1C | inactive
CN1CC[C@@]2(CCCN(C(=O)c3ccco3)C2)C1 | inactive
COc1cc2c(cc1-c1cc3cc4ccoc4cc3oc1=O)OCO2 | inactive
CC(=O)OC1C2C(OC(=O)Cc3ccccc3)C(C)CC2(OC(C)=O)C(=O)/C(C)=C/C2C(CC[C@@]13CO3)C2(C)C (stereo not given in full) | inactive
CC(C)(C)C(=O)C(Oc1ccc(Cl)cc1)n1cncn1 (stereo not given) | inactive
O=C(Nc1cccc(F)c1)N1CC[C@@]2(CCCN(C(=O)Oc3ccccc3)C2)C1 | inactive
CC(=O)OC1CC2C(C)(C)C(=O)C=C[C@]2(C)C2CC[C@]3(C)C(=CC(=O)OC3c3ccoc3)[C@]12C (stereo not given in full) | inactive
CN1CC[C@@]2(CCCN(C(=O)c3ccncc3)C2)C1 | inactive
c1cc(CN2CCCC3(CCNCC3)C2)ccn1 | inactive
CC(=O)O[C@H]1CC[C@@]2(C)C(=CC[C@@H]3[C@H]2CC[C@]2(C)C(=O)CC[C@H]32)C1 | 12.6 µM (active)
c1nc[nH]n1 | inactive
CC(C)c1ccc2c(c1O)CCC1C3=C(CC[C@]21C)C(=O)OC3 (stereo not given in full) | inactive
C=C1C/C(=C\C)C(=O)O[C@@H]2CCN3CC=C(COC(=O)[C@@]1(C)O)[C@H]23 | inactive
CCCCCC1C(=O)O[C@H](C)[C@@H](NC(=O)c2cccc(NC=O)c2O)C(=O)OC(C)C1OC(=O)CC(C)C (stereo not given in full) | inactive
CCc1c(C(=O)OC)ncc2[nH]c3cc(OC)c(OC)cc3c12 | inactive
C=CC1CN2CCC1CC2C(OC(=O)OCC)c1ccnc2ccc(OC)cc12 (stereo not given) | inactive
